Experimental data published in PubChem BioAssay AID1159580 (chemical genetic matrix, 2015).
Screen size: about 5,500 compounds; about 2,000 (36%) were called active. Roughly 18% stayed inconclusive and do not appear here. Cut-off read from the data, not from the text of the source: active = normalized growth mostly below about 0.91 (no sharp cut-off); inconclusive = no clear call, values can overlap the other calls; inactive = mostly above about 0.92. Some of the results follow.

Test: chemical genetic growth profiling, strain panel (AID 1159580);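 note: tested at 20 µM; growth read once vehicle control cultures reached saturation at 30 °C; 1 = growth at the plate median or of vehicle wells; lower values mean less growth of the strain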
Conditions: S. cerevisiae deletion strains, growth OD

Measured: normalized growth

C[C@H](CCC(=O)O)[C@H]1CCC2C3C(CC[C@@]21C)[C@@]1(C)CC[C@@H](O)C[C@H]1C[C@H]3O (stereo partly drawn)
active: locus YLR262C, strain YPT6 (second series), hits give low values 0.799 | locus YOL147C, strain pex11, hits give low values 1.07 [resistant] | locus YOR231W, strain MKK1, hits give low values 0.849
inactive: locus YJR043C, strain POL32, hits give low values 0.999 | locus YJR066W, strain TOR1, hits give low values 0.862 | locus YJR075W, strain HOC1, hits give low values 1.04 | locus YKL009W, strain mrt4, hits give low values 0.9 | locus YKL068W, hits give low values 1.03 | locus YKL085W, strain MDH1 (second series), hits give low values 1.03 | locus YKL085W, strain MDH1, hits give low values 1.03 | locus YKL160W, strain elf1, hits give low values 0.974 | locus YKR001C, strain vps1, hits give low values 1.09 | locus YKR026C, strain gcn3, hits give low values 1.03 | locus YKR091W, strain srl3, hits give low values 1.01 | locus YLL001W, strain dnm1, hits give low values 0.991 | locus YLL026W, hits give low values 1.02 | locus YLL041C, strain sdh2, hits give low values 1.03 | locus YLR027C, strain aat2, hits give low values 1.01 | locus YLR039C, strain RIC1, hits give low values 1.02 | locus YLR058C, strain SHM2, hits give low values 1.01 | locus YLR102C, strain apc9, hits give low values 1.05 | locus YLR113W, strain HOG1, hits give low values 0.923 | locus YLR221C, strain rsa3, hits give low values 0.954 | locus YLR258W, strain gsy2, hits give low values 0.996 | locus YLR262C, strain YPT6, hits give low values 0.99 | locus YLR268W, strain sec22, hits give low values 1.03 | locus YLR320W, strain mms22, hits give low values 0.955 | locus YLR330W, strain CHS5, hits give low values 1.04 | locus YLR342W, strain FKS1 (second series), hits give low values 1.04 | locus YLR342W, strain FKS1, hits give low values 1 | locus YLR357W, strain rsc2, hits give low values 1.09 | locus YLR370C, strain arc18, hits give low values 0.993 | locus YLR371W, strain rom2, hits give low values 1.07 | locus YLR384C, strain iki3, hits give low values 1.01 | locus YLR418C, strain cdc73, hits give low values 1.03 | locus YML016C, strain PPZ1, hits give low values 1.02 | locus YML032C, strain rad52, hits give low values 1.02 | locus YML120C, strain ndi1, hits give low values 0.962 | locus YML124C, strain tub3, hits give low values 1.05 | locus YMR058W, strain fet3, hits give low values 1.01 | locus YMR078C, strain ctf18, hits give low values 1.08 | locus YMR125W, strain sto1, hits give low values 1.04 | locus YMR129W, hits give low values 1.01 | locus YMR205C, strain PFK2, hits give low values 0.989 | locus YMR223W, strain ubp8, hits give low values 1.01 | locus YMR231W, strain pep5, hits give low values 0.993 | locus YMR263W, strain SAP30, hits give low values 1.02 | locus YMR307W, strain GAS1, hits give low values 1.1 | locus YNL067W, strain RPL9B, hits give low values 0.999 | locus YNL071W, strain lat1, hits give low values 1.01 | locus YNL153C, strain GIM3, hits give low values 1 | locus YNL183C, strain NPR1, hits give low values 0.854 | locus YNL209W, strain ssb2, hits give low values 1.02 | locus YNL233W, strain BNI4, hits give low values 1.05 | locus YNL248C, strain rpa49, hits give low values 1.01 | locus YNL250W, strain rad50, hits give low values 1.03 | locus YNL271C, strain bni1, hits give low values 1.01 | locus YNL298W, strain CLA4, hits give low values 0.977 | locus YNL307C, strain MCK1, hits give low values 1.04 | locus YNL322C, strain KRE1 (second series), hits give low values 1.02 | locus YNL322C, strain KRE1, hits give low values 1.03 | locus YNR049C, strain mso1, hits give low values 1.01 | locus YNR052C, strain pop2, hits give low values 0.994 | locus YOL012C, strain htz1 1.83 | locus YOR001W, strain rrp6, hits give low values 0.979 | locus YOR061W, strain CKA2, hits give low values 1.06 | locus YOR069W, strain VPS5, hits give low values 1.03 | locus YOR070C, strain gyp1, hits give low values 1.01 | locus YOR080W, strain dia2, hits give low values 1.02 | locus YOR083W, strain WHI5, hits give low values 0.971 | locus YOR106W, strain vam3, hits give low values 0.928 | locus YOR136W, strain idh2, hits give low values 1.06 | locus YOR144C, strain elg1, hits give low values 1.04 | locus YOR184W, strain ser1, hits give low values 1.01 | locus YOR265W, strain rbl2, hits give low values 1.01 | locus YOR270C, strain vph1, hits give low values 0.964 | locus YOR290C, strain snf2, hits give low values 0.979 | locus YOR316C, strain cot1, hits give low values 1.05 | locus YPL051W, strain arl3, hits give low values 0.978 | locus YPL078C, strain atp4, hits give low values 0.982 | locus YPL106C, strain sse1, hits give low values 1.08 | locus YPL240C, strain hsp82, hits give low values 1.01 | locus YPL256C, strain CLN2, hits give low values 0.952 | locus YPR119W, strain clb2, hits give low values 1.03 | locus YPR141C, strain kar3, hits give low values 1.06 | locus YPR163C, strain tif3, hits give low values 1.06 | locus YPR167C, strain met16, hits give low values 1.05 | strain wtn01, hits give low values 1.06
